Results taken from PubChem BioAssay (NCATS).
Results filed as inconclusive are left out. Activity calls are given as the source filed them. Unless noted, the call rests on the fitted dose curve; in most records, active means well fitted curve in either direction with a large enough effect (not every such curve was filed as active); inconclusive means small, poorly fitted or top-dose-only effect, or another doubt; inactive means flat fitted curve, though single readings scatter.

Tests used:
[1] = molecular target: Lysosomal acid glucosylceramidase (Homo sapiens) (UniProt P04062); experiment: Glucocerebrosidase-p2 (AID 348; in the data active means potency below about 10 µM; further: potency means the concentration at half of the fitted maximal effect); conditions: purified GBA, blue fluorogenic substrate, 40 min
Lysosomal acid glucosylceramidase (Homo sapiens), sequence (P04062 whole entry, looked up): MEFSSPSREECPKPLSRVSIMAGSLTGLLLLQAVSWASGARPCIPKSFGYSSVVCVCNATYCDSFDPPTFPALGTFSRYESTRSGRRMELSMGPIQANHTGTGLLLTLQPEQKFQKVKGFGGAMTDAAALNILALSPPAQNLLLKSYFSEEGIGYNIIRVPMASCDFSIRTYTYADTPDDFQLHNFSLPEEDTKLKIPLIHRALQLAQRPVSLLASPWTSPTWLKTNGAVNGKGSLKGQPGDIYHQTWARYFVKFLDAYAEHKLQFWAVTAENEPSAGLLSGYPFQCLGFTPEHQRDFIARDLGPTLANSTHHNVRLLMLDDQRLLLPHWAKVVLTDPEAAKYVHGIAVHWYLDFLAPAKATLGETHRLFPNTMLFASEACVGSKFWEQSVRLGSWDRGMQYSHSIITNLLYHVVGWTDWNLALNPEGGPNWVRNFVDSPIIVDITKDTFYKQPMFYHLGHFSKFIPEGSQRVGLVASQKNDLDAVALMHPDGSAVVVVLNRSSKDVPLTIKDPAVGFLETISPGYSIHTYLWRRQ
Method in brief: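 Normal human glucocerebrosidase (0.2 nM) with blue fluorogenic substrate (80 uM final) in citrate/phosphate pH 5.9 with 10mM sodium taurocholate, 0.01% tween-20; 40 min RT, NaOH/glycine stop; fluorescence Ex 365/Em 440; AC50 from a titration from 0.6 nM upwards.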

[2] = AP1 Signaling Pathway (AID 357); conditions: ME-180 AP-1-bla reporter, EGF-induced, beta-lactamase ratio, 5 h; at 7.69 µM (top of the series) unless noted;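 further: ME-180 reporter cells stimulated with EGF at its EC50 level; on the % scale 0 is the no-effect control and ±100 the full control effect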
Method in brief: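 A ratiometric CCF4 readout (405 nm excitation; 460 and 530 nm emission) quantified AP-1-driven beta-lactamase in ME-180 cells after 5 h with compound and EC50 EGF; AC50 values were derived for activators and inhibitors.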

[3] = molecular target: Cytochrome P450 1A2 (Homo sapiens) (UniProt P05177); experiment: p450-cyp1a2 (AID 410; calls by dose curve; further: potency means the concentration at half of the fitted maximal effect;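 on activity change, negative = inhibition: -100% = full effect of reference inhibitor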); conditions: recombinant CYP1A2, luciferin-ME demethylation, luminescence; series mostly up to 57 µM
Cytochrome P450 1A2 (Homo sapiens), sequence (P05177 whole entry, looked up): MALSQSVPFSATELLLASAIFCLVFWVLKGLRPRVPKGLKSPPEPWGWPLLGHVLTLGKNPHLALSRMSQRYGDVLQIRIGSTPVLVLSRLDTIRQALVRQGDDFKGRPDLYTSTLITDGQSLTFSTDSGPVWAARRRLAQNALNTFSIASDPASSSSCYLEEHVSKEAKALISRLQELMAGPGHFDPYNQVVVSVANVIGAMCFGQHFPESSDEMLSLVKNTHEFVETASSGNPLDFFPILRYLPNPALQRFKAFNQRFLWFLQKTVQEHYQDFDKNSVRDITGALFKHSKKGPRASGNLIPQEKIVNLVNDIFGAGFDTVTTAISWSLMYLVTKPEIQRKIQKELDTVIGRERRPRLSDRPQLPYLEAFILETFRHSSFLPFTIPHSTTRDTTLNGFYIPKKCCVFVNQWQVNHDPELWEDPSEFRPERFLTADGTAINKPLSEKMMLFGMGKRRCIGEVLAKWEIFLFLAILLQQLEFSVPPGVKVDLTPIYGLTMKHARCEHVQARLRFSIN
Method in brief: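 Luminescent demethylation readout: Luciferin-ME (100uM, equal to Km) turned over by 20nM CYP1A2 for 60 min at room temperature after NADPH regeneration addition, following 10 min compound preincubation. Normalization used 57 uM furafylline as full inhibition.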

[4] = NFAT Signaling Pathway (AID 444); conditions: Jurkat NFAT-bla M1, carbachol, beta-lactamase ratio, 5 h; at 7.69 µM (top of the series) unless noted;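 further: carbachol stimulus at about its EC50 of 1 µM final; on the % scale 0 is the no-effect control and ±100 the full control effect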
Method in brief: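 Jurkat cells with NFAT-driven β-lactamase reporter and co-expressed M1 receptor, stimulated with carbachol (final 1 uM, ~EC50), compound titration, 5 h at 37 °C. CCF4 loaded 1 h at RT; 460/530 nm ratio gave %activity and AC50.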

[5] = Stat Signaling Pathway (AID 446); conditions: ME-180 SIE beta-lactamase reporter, IL-6 stimulated, 5 h; at 7.69 µM (top of the series) unless noted;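 further: ME-180 cervical cancer cells given 40 pM IL-6 alongside compound; SIE-controlled beta-lactamase reporter measured as 460/530 nm FRET emission ratio; on the % scale 0 is the no-effect control and ±100 the full control effect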
Method in brief: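 Compound effects on IL-6-induced STAT reporter activity were measured in ME-180 cells. After overnight culture, cells were co-treated with 40 pM IL-6 for 5 hrs before beta-lactamase substrate loading at room temperature.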

[6] = molecular target: Glucocorticoid receptor (Homo sapiens) (UniProt P04150); experiment: GR-EFC Redistribution (AID 451; calls by dose curve; further: potency means the concentration at half of the fitted maximal effect); conditions: CHO-K1 GR-EFC translocation, beta-gal luminescence, 2 h
Glucocorticoid receptor (Homo sapiens), sequence (P04150 whole entry, looked up, the tested form may be a part): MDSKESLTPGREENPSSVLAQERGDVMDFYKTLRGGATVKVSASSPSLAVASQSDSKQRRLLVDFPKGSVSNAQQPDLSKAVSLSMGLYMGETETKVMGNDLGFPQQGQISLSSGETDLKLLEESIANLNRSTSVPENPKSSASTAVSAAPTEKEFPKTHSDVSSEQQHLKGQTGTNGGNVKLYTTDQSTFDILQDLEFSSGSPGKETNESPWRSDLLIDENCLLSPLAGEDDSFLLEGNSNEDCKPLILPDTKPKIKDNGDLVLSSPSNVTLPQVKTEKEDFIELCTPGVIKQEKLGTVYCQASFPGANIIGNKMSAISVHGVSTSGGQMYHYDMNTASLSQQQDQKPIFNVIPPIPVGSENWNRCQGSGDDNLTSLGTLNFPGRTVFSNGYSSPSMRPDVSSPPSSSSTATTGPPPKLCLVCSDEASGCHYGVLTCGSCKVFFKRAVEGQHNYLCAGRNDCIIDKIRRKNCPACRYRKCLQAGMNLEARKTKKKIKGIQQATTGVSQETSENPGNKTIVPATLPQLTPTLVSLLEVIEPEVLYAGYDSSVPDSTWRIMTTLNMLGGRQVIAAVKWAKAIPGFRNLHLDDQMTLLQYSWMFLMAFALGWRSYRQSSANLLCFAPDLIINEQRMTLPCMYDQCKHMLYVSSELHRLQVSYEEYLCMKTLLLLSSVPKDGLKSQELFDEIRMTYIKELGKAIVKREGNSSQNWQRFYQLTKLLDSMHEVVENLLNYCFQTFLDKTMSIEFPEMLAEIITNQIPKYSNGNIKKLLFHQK
Method in brief: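 CHO-K1 cells expressing nuclear EA and GR-ED fragments of b-gal; compounds titrated up to 46 uM final, 2 h at 37 C. GR nuclear translocation read as complemented b-gal luminescence after 1 h RT detection.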

[7] = molecular target: Mitogen-activated protein kinase 10 (Mus musculus) (UniProt Q61831); experiment: JNK3 AlphaScreen Assay (AID 530); conditions: JNK3 lysate, c-Jun phosphorylation; series mostly up to 57.1 µM;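 further: kinase came from lysate of stimulated human HepG2 cells; signal reports phosphorylation of biotinylated GST-cJun 1-79 at Ser73 with 10 µM ATP; on the % scale 0 is the no-effect control and ±100 the full control effect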
Method in brief: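 Activity was read by AlphaScreen after JNK3-containing HepG2 lysate (cytokine pre-activated) phosphorylated biotinylated GST-cJun with 10 uM ATP at room temperature. Phospho-Ser73 cJun antibody with Protein-A acceptor beads provided detection.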

[8] = molecular target: Cytochrome P450 3A4 (Homo sapiens) (UniProt P08684); experiment: qHTS Assay for Activators of Cytochrome P450 3A4 (AID 885; active means well fitted curve in the direction sought with a large enough effect; an effect the other way counts as inactive or inconclusive; further: nearly all actives have a fitted effect of over 65% in size); conditions: recombinant CYP3A4, Luciferin-PPXE luminescence, 60 min; series mostly up to 57.1 µM
Cytochrome P450 3A4 (Homo sapiens), sequence (P08684 whole entry, looked up): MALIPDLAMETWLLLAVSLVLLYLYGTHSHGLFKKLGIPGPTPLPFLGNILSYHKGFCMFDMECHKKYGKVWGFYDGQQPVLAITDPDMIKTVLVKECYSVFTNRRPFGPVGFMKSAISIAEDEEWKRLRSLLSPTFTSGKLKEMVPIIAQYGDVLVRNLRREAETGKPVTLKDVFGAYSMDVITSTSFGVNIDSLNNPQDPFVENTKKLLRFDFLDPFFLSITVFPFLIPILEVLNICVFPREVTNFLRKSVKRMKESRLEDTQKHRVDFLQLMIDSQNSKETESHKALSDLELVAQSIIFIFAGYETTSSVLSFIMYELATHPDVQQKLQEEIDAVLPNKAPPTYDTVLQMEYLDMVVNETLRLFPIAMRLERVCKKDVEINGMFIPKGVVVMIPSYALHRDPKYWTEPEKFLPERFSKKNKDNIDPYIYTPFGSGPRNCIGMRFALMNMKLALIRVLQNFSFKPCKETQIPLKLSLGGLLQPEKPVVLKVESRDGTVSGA
Method in brief: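 CYP3A4 activity: Luciferin-PPXE O-dealkylation, 25uM substrate, 200mM KPO4, RT throughout. Read-out is luciferase luminescence; higher values reflect activation.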

[9] = molecular target: Cytochrome P450 2C19 (Homo sapiens) (UniProt P33261); experiment: qHTS Assay for Inhibitors and Substrates of Cytochrome P450 2C19 (AID 899; active means well fitted curve in the direction sought with a large enough effect; an effect the other way counts as inactive or inconclusive; further: potency means the concentration at half of the fitted maximal effect; nearly all actives have a fitted effect of over 60% in size); conditions: recombinant CYP2C19, luciferin-H EGE luminescence; series mostly up to 57.1 µM
Cytochrome P450 2C19 (Homo sapiens), sequence (P33261 whole entry, looked up): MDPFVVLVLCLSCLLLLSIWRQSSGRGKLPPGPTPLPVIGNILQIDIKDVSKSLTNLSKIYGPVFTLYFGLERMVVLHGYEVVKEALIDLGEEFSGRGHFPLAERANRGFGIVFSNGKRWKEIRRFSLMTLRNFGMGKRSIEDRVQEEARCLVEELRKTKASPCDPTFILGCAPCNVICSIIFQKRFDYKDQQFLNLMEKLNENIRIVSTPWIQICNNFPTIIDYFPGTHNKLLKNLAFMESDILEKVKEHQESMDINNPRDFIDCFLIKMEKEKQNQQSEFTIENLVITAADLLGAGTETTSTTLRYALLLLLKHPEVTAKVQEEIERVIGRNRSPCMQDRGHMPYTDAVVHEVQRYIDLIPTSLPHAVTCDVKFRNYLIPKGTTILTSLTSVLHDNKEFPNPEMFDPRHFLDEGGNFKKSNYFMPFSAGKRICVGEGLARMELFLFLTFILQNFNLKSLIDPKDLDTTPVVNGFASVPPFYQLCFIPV
Method in brief: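 5 nM human CYP2C19 with 10uM Luciferin-H EGE (at KM) in 50mM KPO4, compound preincubated 10 min at 37C, then NADPH regeneration for 60 min at 37C. Luciferin read by luminescence after detection reagent; normalized to 57uM ketoconazole as full inhibition.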

[10] = Primary qHTS for small molecule stabilizers of the endoplasmic reticulum resident proteome: Secreted ER Calcium Modulated Protein (SERCaMP) assay (AID 1508630; active means well fitted curve in the direction sought with a large enough effect; an effect the other way counts as inactive or inconclusive; further: on the % scale 0 is the no-effect control and ±100 the full control effect); conditions: SH-SY5Y GLuc-SERCaMP (Gaussia luciferase released on ER calcium loss) secretion, thapsigargin, luminescence; series mostly up to 38.4 µM
Method in brief: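 The SH-SY5Y reporter protocol was run at 3 concentrations up to 38.3 uM (primary) or 11 concentrations (follow-up): 16 h compound, 100 nM thapsigargin for 4 h, then extracellular luciferase luminescence.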

[11] = molecular target: 3',5'-cyclic-AMP phosphodiesterase 4B (Homo sapiens) (UniProt Q07343); experiment: qHTS Assay for Inhibitors of PDE-IV (AID 607; active means well fitted activation curve with a large enough effect in the main read-out, with a control signal flat, not every such curve was filed as active; further: % of control where 0% means no effect); conditions: HEK293 ACTOne CNG channel cells, membrane potential fluorescence; series mostly up to 22.9 µM
3',5'-cyclic-AMP phosphodiesterase 4B (Homo sapiens), sequence (Q07343 whole entry, looked up): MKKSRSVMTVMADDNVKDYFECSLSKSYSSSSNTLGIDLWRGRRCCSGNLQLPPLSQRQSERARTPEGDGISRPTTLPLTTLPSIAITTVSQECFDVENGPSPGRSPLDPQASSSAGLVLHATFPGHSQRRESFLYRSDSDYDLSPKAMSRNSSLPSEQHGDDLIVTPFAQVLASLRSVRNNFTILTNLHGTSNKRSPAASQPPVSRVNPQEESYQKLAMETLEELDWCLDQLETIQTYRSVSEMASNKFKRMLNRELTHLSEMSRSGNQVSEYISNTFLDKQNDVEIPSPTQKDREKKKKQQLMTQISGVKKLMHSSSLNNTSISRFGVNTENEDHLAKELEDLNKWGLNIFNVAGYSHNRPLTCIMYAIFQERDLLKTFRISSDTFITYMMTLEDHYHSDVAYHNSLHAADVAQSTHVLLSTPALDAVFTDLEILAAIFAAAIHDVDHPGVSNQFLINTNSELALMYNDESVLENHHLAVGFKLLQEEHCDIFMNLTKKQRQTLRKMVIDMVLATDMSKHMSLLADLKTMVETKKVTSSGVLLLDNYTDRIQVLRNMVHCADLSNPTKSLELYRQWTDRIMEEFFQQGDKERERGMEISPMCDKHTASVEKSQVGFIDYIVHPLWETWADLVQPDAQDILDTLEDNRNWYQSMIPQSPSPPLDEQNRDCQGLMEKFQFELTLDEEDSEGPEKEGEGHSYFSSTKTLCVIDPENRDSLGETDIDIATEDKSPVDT
Method in brief: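 ACTOne HEK293 cells carry a modified cAMP-gated CNG channel and express endogenous PDE4; plated 1000 cells/well, compounds up to 22.9 uM final. Membrane-potential dye fluorescence (ex 535/em 590) was read; parental cells received 10 uM forskolin + 100 uM RO 20-1724.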

[12] = molecular target: Glucocorticoid receptor (Homo sapiens) (UniProt P04150); experiment: GR-GFP Redistribution (AID 450;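 active means compounds whose dose series gives a full or clear partial fitted curve of increased nuclear translocation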; further: potency means the concentration at half of the fitted maximal effect); conditions: U2OS GR-GFP nuclear translocation, laser cytometry, 2 h
[13] = molecular target: Cytochrome P450 3A4 (Homo sapiens) (UniProt P08684); experiment: qHTS Assay for Inhibitors and Substrates of Cytochrome P450 3A4 (AID 884; active means well fitted curve in the direction sought with a large enough effect; an effect the other way counts as inactive or inconclusive; further: potency means the concentration at half of the fitted maximal effect; nearly all actives have a fitted effect of over 50% in size); conditions: recombinant CYP3A4, Luciferin-PPXE luminescence; series mostly up to 57.1 µM
Method in brief: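 Luminescent readout of luciferin produced by CYP3A4 (20 nM) dealkylation of Luciferin-PPXE, 25 uM (its KM). NADPH-driven reaction ran 60 min at RT after 10 min compound preincubation; data scaled to 57 uM ketoconazole as 100% inhibition.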

[14] = qHTS Assay for Identification of Small Molecule Agonists for Hypoxia Response Element Signaling Pathway (AID 914; active means well fitted activation curve with a large enough effect in the signal ratio, with a control signal flat, not every such curve was filed as active; the % refers to the signal ratio; further: potency means the concentration at half of the fitted maximal effect); conditions: ME-180 (cervical carcinoma) HRE-bla reporter, beta-lactamase ratio, CoCl2, 17 h; activation: hits give high values
Method in brief: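 Compounds in a titration series were added to ME-180 reporter cells alongside an EC50 level of CoCl2. After 17 hours, beta-lactamase activity was read as the 460nm/530nm emission ratio of CCF4, giving AC50 values.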

O=C(Oc1ccccc1)N1CCC[C@@]2(CCN(c3ccccn3)C2)C1
active: Potency [3] 7.94 µM | Potency [9] 5.01 µM
inactive: Potency [1] > 11.4 µM | activity change, negative = inhibition [2] 7.28% | activity change, negative = inhibition [4] -24.6% | activity, negative = inhibition [5] 9.87% | Potency [6] > 46 µM | Potency [7] | Potency [8] | outcome [10]

CC(C)NC(=O)N1CCCC2(CCN(C(=O)c3csnn3)CC2)C1
inactive: Potency [1] > 11.4 µM | activity change, negative = inhibition [2] 3.46% | Potency [3] | activity change, negative = inhibition [4] -7.86% | activity, negative = inhibition [5] 2.78% | Potency [6] > 46 µM | Potency [7] | Potency [11] | Potency [8] | outcome [10]

COc1ccc(Oc2ncc3nc(-c4cccs4)c(=O)n(-c4ccccc4)c3n2)cc1
active: Potency [3] 3.16 µM | Potency [13] 2.51 µM | Potency [14] 2.51 µM
inactive: Potency [1] > 11.4 µM | activity change, negative = inhibition [2] 21.1% | activity change, negative = inhibition [4] 8.33% | Potency [12] > 9.22 µM | Potency [6] > 46 µM | Potency [7] | Potency [11] | Potency [8] | outcome [10]
